# Over roughly 16,000 sequences, “Z-score” has its median near -0.37; the highest 2% begin near 3.2. Only a selection was taken, and the highest values are over-represented in it overall.
# System: RBM10 RRM1-ZnF (GST-tagged construct)
# Test: RNAcompete 7-mer binding Z-score; higher = stronger binding preference
# Description: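 RNAcompete: 20 pmol GST-tagged RBM10 RNA-binding constructs were incubated with a designed RNA pool of about 241,000 sequences up to 41 nt (1.5 nmol) on glutathione beads for 30 min at 4 °C and washed. Bound RNAs were identified by microarray hybridisation. Each RNA 7-mer is scored by a one-sided Z-score of its enrichment, computed over probes that contain the 7-mer within longer pool sequences.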
row,Sequence,RNAcompete 7-mer binding Z-score
1,CUCAGGU,-0.0447
2,GGAUGUU,0.959
3,AAUGGUA,2.63
4,CGGGUGC,1.85
5,UAUGGAA,1.22
6,UGGGGGA,3.71
7,UUGGUCA,0.0788
8,UGUUUAG,-0.0155
9,GUCAGCC,-0.448
10,CCUUGUA,-0.733
11,AAGGAAC,2.26
12,UGUCGUA,-0.311
13,AUUGAGG,1.63
14,AACGGGA,3.45
15,ACUUGCU,-0.74
16,UAGCGGA,1.13
17,AAGGGGU,4.48
18,GUGGGAA,3.62
19,CAUCAAG,-0.47
20,AGGAGGG,3.53
21,AGCCUUU,-1
22,UCGGGAA,1.33
23,GGAGAGA,1.46
24,AGGGGGU,3.09

row,Sequence,RNAcompete 7-mer binding Z-score
1,GCGUAGG,1.78
2,GUCCAUA,-0.623
3,UACGGAA,0.699
4,AUUUUCG,-0.87
5,UGGGGAC,3.17
6,AUAAAGU,-0.155
7,AACGACU,-0.457
8,GGGGGCU,2.22
9,GGAGCGG,4.52
10,GCAAAAC,-0.0902
11,GUUCGAG,-0.00571
12,GACAGCC,-0.539
13,CAUGAGG,1.03
14,UGUUCUC,-0.746
15,UAGUGGA,1.54
16,CCACUCU,-0.711
17,GGAGAAG,3.36
18,GGAAGGA,4.79
19,GCGGGGG,3.94
20,GAUACGU,-0.022
21,ACAGAGG,1.59
22,CAACGAU,-0.409
23,AUGGAGA,2.62
24,GAGCGAC,0.192

row,Sequence,RNAcompete 7-mer binding Z-score
1,UACCCAG,-0.659
2,GUGGGGG,4.47
3,UUGGGAG,2.68
4,CUACAGA,-0.636
5,CUGGGAG,1.66
6,UGCCGAC,-0.652
7,UUGCCGU,-0.659
8,CGGUGAG,1.42
9,GAUAGGG,4.05
10,AGCGGGU,3.07
11,ACUAUCU,-0.759
12,GAGAAGA,1.22
13,AGGUGUA,1.74
14,AGGGUGC,2.6
15,AUACAUA,-0.269
16,UGGUACG,1.43
17,UGGUGUA,1.52
18,UCAGAUC,-0.604
19,CCAGACC,-0.642
20,UGACCAC,-0.49
21,UGGUGAG,2.98
22,UGGGUAG,3.5
23,UAUAGGG,2.69
24,AGGGUCG,1.41

row,Sequence,RNAcompete 7-mer binding Z-score
1,GUCGGAA,0.8
2,AGAAGAG,1.64
3,AGGAUGG,3.77
4,AGCGGAC,1.16
5,GUGUUAA,-0.0447
6,AGGGUGG,4.42
7,GGCGGGC,2.11
8,AGGGUUC,0.985
9,AGAGAAG,1.63
10,GGUGGGC,3.3
11,UAAUGCA,-0.386
12,GUGUGUC,0.137
13,GGUGGGA,4.26
14,CGGAGAA,1.36
15,AAACGGU,1.16
16,CGUGGGG,3.65
17,UUCGUAA,-0.802
18,GUUCUAA,-0.552
19,GCACCCU,-0.496
20,UAAUGGG,2.84
21,GCUCCCA,-0.574
22,AUCGGCC,-0.62
23,UUGCAGA,-0.171
24,UUGUGGG,2.83

row,Sequence,RNAcompete 7-mer binding Z-score
1,UGCGACA,-0.145
2,UAAGGAU,1.42
3,GGGUGAC,3.04
4,AUGGGAA,3.97
5,GAGCGGA,3.98
6,CACAUGU,-0.448
7,GUCCAUU,-0.818
8,GUGUAAA,0.618
9,AGAAGGG,3.86
10,UGGGUCG,2.09
11,GCCCGCC,-0.132
12,GAAUCGG,1.41
13,AUCGGUG,0.894
14,CGGGUGA,2.66
15,UUCUUUG,-0.659
16,AUGGGCG,2.86
17,AGCUCUA,-0.629
18,GCGAGGG,3.54
19,GCCUGCU,-0.724
20,GGGGGGC,2.37
21,UUGGUUC,-0.344
22,GGGGUGU,4.3
23,AUGGAAA,2.57
24,CUUAGUG,-0.282

row,Sequence,RNAcompete 7-mer binding Z-score
1,GAAGGUC,1.25
2,AAAGGGG,4.5
3,AAGGAAA,3.36
4,GAGUGUA,0.972
5,GGUAUGU,1.56
6,AGGGUUU,2.56
7,GAGCGGC,1.44
8,GGGGGCA,2.92
9,ACAGGGU,2.94
10,GCCCAUA,-0.805
11,GCGGUUG,1.42
12,AGGGAUG,4.59
13,UGUGGAG,2.62
14,GCAGGCA,0.495
15,AGGAAGG,4.31
16,CGGGGUG,3.76
17,UGCUAGA,-0.233
18,AAAUUCA,-0.668
19,CGGUAAA,0.29
20,AGAUGAG,1.43
21,GCGGUGG,2.85
22,GUUGAGG,3.36
23,AUGGGGU,3.92
24,GGUAAAG,3.32

row,Sequence,RNAcompete 7-mer binding Z-score
1,CCAGGGG,1.46
2,CGAGCGG,3.69
3,CAGAGGU,1.25
4,AUCUUAU,-0.863
5,CUACAAC,-0.668
6,GUGGGGA,4.7
7,CGGCUUG,-0.324
8,UAAGGUG,2.16
9,UGAAUGG,2.5
10,CAUGGAA,1.1
11,CAGUGGA,1.38
12,AACGCUG,-0.5
13,GUCCGGU,0.082
14,GUUUUGG,1.15
15,GAGGACC,0.235
16,AUGGAAC,1.99
17,UGUACAU,-0.422
18,AAUGGAA,3.35
19,GGGAGUA,2.53
20,CAGCUCG,-0.704
21,AGAUGCG,0.111
22,CGGGUAG,2.18
23,UGGAAAG,2.84
24,GAAUGGG,4.76

row,Sequence,RNAcompete 7-mer binding Z-score
1,GAAGGAC,2.33
2,AGUAGGG,4.16
3,ACCCACU,-0.675
4,UCCCUGG,-0.24
5,AUGACGC,-0.383
6,CGGGUAA,1.89
7,AGUCGUG,0.124
8,ACGGUUG,1.78
9,GAUUGGC,0.953
10,AUAAAGG,1.64
11,GGGGGUA,3.99
12,CGAGCGU,0.0495
13,UGAUGAC,-0.0512
14,GGCAGUC,0.28
15,CGAAGGG,2.43
16,UGCUUGA,-0.737
17,ACCAGCC,-0.672
18,UGUGGGU,3.46
